Screens as filed in PubChem.
Rows were chosen to be rich in hits. Some 8% of all compounds tested hit in one or more screens of this group.
HCV inhibitor: HCV inhibition; Huh7.5.1 HCVcc-Cre infection, luciferase reporter, 44 h; Potency, µM (highest dose often 41.8 µM), for the others: top-dose activity change, negative = inhibition, hits mostly inhibitors; 340,000 compounds, 3.4% hits; AID 651820; active = well fitted inhibition curve with a large enough effect; inconclusive = small, poorly fitted or top-dose-only effect, or another doubt; inactive = no such curve, though single readings can be large or run the other way; note: potency is the fitted concentration of half-maximal effect; % is set by controls: 0 for no effect and ±100 for the full control effect
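Luciferase read-out (15 sec integration) after a 15 min room-temperature substrate step quantifies HCVcc-Cre infection. Cells, 1,000 per well, had compound added 4 h post-plating, then virus at ~0.5 moi, and were cultured 44 h.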
FMDV inh: antivirals against foot and mouth disease virus. FMDV antiviral cell-based qHTS. Potency, µM (highest dose often 57.9 µM), for the others: top-dose activity change, negative = inhibition, hits mostly inhibitors. 410,000 compounds, 1.2% hits; calls by dose curve; tested in HEK293T cells; note: read-out not given here; potency is the fitted concentration of half-maximal effect; % is set by controls: 0 for no effect and ±100 for the full control effect; nearly all actives have a fitted effect of over 45% in size
HCMV inh: inhibitors of human cytomegalovirus. HFF cells, HCMV-luciferase reporter, 72 h; stronger effect = lower value. activity change, negative = inhibition, % at 57.5 µM. 410,000 compounds, 4.5% hits. AID 1259415; in the data active = activity change below about -60%; inconclusive = no clear call, values can overlap the other calls; inactive = above about -39%; note: % is set by controls: 0 for no effect and ±100 for the full control effect
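Steps: HFFs plated, 16 h 37C; compounds added; HCMV-luciferase added to MOI 1 PFU/cell; 72 h 37C; OneGlo reagent, 5 min room temperature; luminescence read, normalized to controls.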
Lassa entry inh: Lassa virus entry inhibition. Lassa virus pseudotype entry inhibition, cell reporter. 300,000 compounds, 1.2% hits. Potency, µM (top dose mostly 37.9 µM), for the others: at the top dose activity change, negative = inhibition, usual class: inhibitors; calls by dose curve; tested in HEK293 cells; note: potency is the fitted concentration of half-maximal effect; % is set by controls: 0 for no effect and ±100 for the full control effect; nearly all actives have a fitted effect of over 50% in size
SARS PLP yeast: blocks SARS-CoV papain-like protease in a yeast assay; AID 485353; 330,000 compounds, 0.19% hits; Potency, µM (titrated, usually from 32.9 µM), for the others: top-dose activity, positive = growth rescue, usual class: activators; S. cerevisiae expressing SARS-CoV PLpro, growth rescue; calls by dose curve; note: potency is the fitted concentration of half-maximal effect; 0% is about no effect; nearly all actives have a fitted effect of over 55% in size
MARV entry inh: blocks Marburg virus binding to or entry into cells; Marburg virus pseudotyped entry inhibition, cell reporter; Potency, µM (top dose mostly 37.8 µM), inactives show at the highest dose activity change, negative = inhibition, actives largely listed as inhibitors; 300,000 compounds, 1.8% hits; AID 540276; calls by dose curve; tested in HEK293 cells; note: potency is the fitted concentration of half-maximal effect; % is set by controls: 0 for no effect and ±100 for the full control effect
An asterisk follows results filed as active; ? = inconclusive; . = no result given; [ ] = dose if it differs, or a comment.

SMILES	HCV inhibitor	FMDV inh	HCMV inh	Lassa entry inh	SARS PLP yeast	MARV entry inh
CCn1c2ccccc2c2cc(NC(=O)CN3CCCC3)ccc21	?	-5.8%	-18.2	-30.2%[46.1 µM]	-10.2%	?
CCC(C(=O)OCC(=O)C1(O)CCC2C3CCC4=CC(=O)CCC4(C)C3C(O)CC21C)C(C)C (centres undefined)	?	20µM*	32.1	?	.	?
Cc1ccc(S(=O)(=O)N(CC(=O)Nc2cccc([N+](=O)[O-])c2)C2CCCCC2)cc1	-16.1%	-7.4%	?	?	-0.3%	?
COc1ccc(-c2coc3c(C(=O)NCC4CCOCC4)cccc23)c(C)c1	.	?	-60.8*	.	.	.
CCN(C(=O)c1cc2c(Cl)nc3ccccc3c2s1)c1cccc(Cl)c1	.	-26.3%	-11.7	-23.5%[46.1 µM]	.	?
COCCCNC(=O)CSC1=Nc2ccccc2C2=NC(c3ccccc3)C(=O)N12 (centres undefined)	16.0%	18.6%	-63.8*	7.0%	0.8%	2.7%
COC(=O)c1cccc(Nc2cc(C)nc(-c3ccccc3O)n2)c1	0.794µM*	-15.8%	33.1	-21.9%	-25.0%	?
CCn1cnc2c(Nc3cccc(Cl)c3)nc(N[C@@H]3CCCC[C@@H]3N)nc21	.	.	.	8.2µM*	.	11.6µM*
CCOCN(C(=O)Cn1c(CC(C)C)nc2ccccc21)c1c(C)cccc1CC	.	-29.6%	-61.5*	-18.6%[46.1 µM]	.	?
CCC(=NC(C)c1ccccc1)c1c(O)n(C)c(=O)n(C)c1=O (centres undefined)	5.62µM*	12.6µM*	?	?	3.3%	?
Cn1c(=O)c2c(-c3ccc(Cl)cc3)ccnc2n(C)c1=O	.	-0.1%	-4.9	22.3%[46.1 µM]	.	-1.2%[46.1 µM]
Cc1ccn2c(=O)c(C(=O)NC(C)c3ccccc3)c(O)nc2c1 (centres undefined)	.	-2.3%	-70.2*	.	.	?
CN(C)C(=O)Nc1ccccc1CC[N+](=O)[O-]	9.7%	5.1%	-1.0	-19.8%	-2.4%	20.1%[46.1 µM]
CC1=C(C(=O)Nc2ccccc2)C(c2ccco2)NC(=O)N1 (centres undefined)	8.1%	-20.8%	-97.4*	0.2%	.	10.5%
CC1=CC(=O)C2C(C)(C)CCC[C@@]2(C)[C@@]1(O)CCc1ccoc1 (some centres undefined)	.	-14.7%	.	.	.	.
COC(=O)c1c(C)nn(-c2ccc(F)c(Cl)c2)c1-c1cc(C)on1	8.91µM*	?	-27.6	?	0.3%	4.47µM*
COc1cc(/C=C/[N+](=O)[O-])ccc1OCc1cccc(C(=O)O)c1	-4.1%	10µM*	.	0.631µM*	0.5%	?
O=C(CSc1nc2ccccc2c(=O)n1-c1ccccc1)N1CCC1	15.0%	2.0%	-27.2	.	-0.8%	.
S=c1[nH]nc(Cc2ccccc2)n1Cc1ccco1	11.7%	-22.5%	-109.4*	4.5%	4.8%	-0.4%
Cc1ccc(C(=O)N/N=C\c2ccncc2)s1	-3.3%	16.8%	36.0	14.6%[46.1 µM]	-2.1%	7.0%[46.1 µM]
CCc1cccc2c(-c3ccc(F)cc3)nc(SCC(=O)Nc3ccccc3)nc12	.	-8.3%	17.3	12.3%[46.1 µM]	.	19.2%[46.1 µM]
CC(Sc1nnc(-c2cccnc2)n1-c1ccccc1F)C(=O)N1CCCc2ccccc21 (centres undefined)	5.5%	.	-64.6*	.	-12.2%	-0.7%
CC(C)Cn1nc(NS(=O)(=O)c2ccccc2)c2cc3ccccc3nc21	0.8%	41.0%	8.4	4.1%	2.4%	5.8%
COc1ccc(C(C)=NOC(=O)c2c(-c3ccccc3Cl)noc2C)cc1CN1CCOCC1	.	?	-60.2*	.	.	.
CC(C)C(NS(=O)(=O)c1ccc2c(c1)oc(=O)n2C)C(=O)N1CCN(c2cccc(Cl)c2)CC1 (centres undefined)	.	0.0%	-11.9	?	.	-17.8%[46.1 µM]
SMILES	HCV inhibitor	FMDV inh	HCMV inh	Lassa entry inh	SARS PLP yeast	MARV entry inh
CC1CCN(C(=O)Cn2c(SCC(=O)Nc3ccc(F)cc3)nc3ccccc32)CC1	.	-14.2%	-26.6	3.3%[46.1 µM]	.	.
COc1ccccc1Nc1sc(C(=O)c2ccc3c(c2)OCO3)c(N)c1S(=O)(=O)c1ccccc1	.	-11.8%	0.9	3.7%[46.1 µM]	.	.
CC1(C)Cc2c(C#N)c(N3CCN(C(=O)c4ccccc4)CC3)nc(Cc3ccccc3)c2CO1	10.4%	-28.7%	-20.7	2.4%	-8.4%	-26.5%
Cc1nc2nncn2c(N2CCN(c3ccccc3)CC2)c1C	.	-11.2%	-74.5*	-3.9%[46.1 µM]	.	3.7%[46.1 µM]
CCOC(=O)Cc1csc(NC(=O)/C=C/c2cccc(Br)c2)n1	11.2µM*	?	-38.7	?	-0.8%	?
CC(C)C[C@H](CN)CC(=O)O	.	17.1%	.	.	.	.
CCC(=O)C1=C(c2ccc(OC)c(OC)c2)N(C(=O)CC)n2c(CC)nnc2S1	.	?	-63.2*	-27.4%[46.1 µM]	.	.
O=C([O-])c1ccc(-[n+]2c(-c3ccccc3)cc(-c3ccccc3)cc2-c2ccccc2)cc1	-1.0%	-22.5%	18.3	.	-0.3%	.
O=C(O)c1ccccc1NC(c1ccccc1)c1ccc2cccnc2c1O (centres undefined)	?	?	-31.2	?	.	?
COc1ccccc1/C=N/NC(=O)CSc1cc(C)nc2ccccc12	-27.9%	-27.1%	-81.5*	?	0.9%	?
Cc1cccc(N2CCN(C(=O)C3CCN(S(=O)(=O)Cc4ccccc4)CC3)CC2)c1C	.	?	20.4	-0.5%[46.1 µM]	.	-25.6%[46.1 µM]
Cc1oc(-c2cccc(Cl)c2)nc1CN1CCCC(C(=O)NC(C)c2ccc3c(c2)OCCO3)C1 (centres undefined)	?	20µM*	-28.3	.	0.8%	.
NC(=S)NC(=O)/C=C/c1ccccc1	?	26.1%	-67.1*	-35.5%	7.6%	?
CCN(CC)CCN(Cc1cc2ccc(C)c(C)c2[nH]c1=O)C(=S)NCc1ccco1	?	4.1%	-77.2*	5.62µM*	0.0%	?
CCc1ccccc1NC(=O)CSc1ccsc1[N+](=O)[O-]	?	?	-65.9*	15.6%	-0.9%	-0.5%
CN(C)CC(=O)N1[C@@H]2c3ccc(C4=CCCCC4)c(=O)n3C[C@H]1[C@H](CO)[C@H]2C(=O)NCC1CC1	.	.	-15.5	.	.	.
CCS(=O)(=O)N1CC2(CN(C(=O)Cc3ccccn3)[C@@H](CO)c3[nH]c4cc(OC)ccc4c32)C1	.	.	2.0	.	.	.
COc1cc(/C=C/c2nnc3c4ccccc4ncn23)cc(OC)c1OC	2.24µM*	0.0%	19.4	?	-7.2%	?
COc1ccccc1C(=O)N1CCOc2ccc(CN3CCN(Cc4ccccn4)CC3)cc2C1	.	-7.3%	.	.	.	.
COc1ccc(-c2nn(-c3ccccc3)cc2/C=N/NC(=O)c2ccc3c(c2)OCO3)cc1	.	.	.	.	2.8%	2.1%
O=C(CSc1ccc(Cl)cc1)Nc1cccc(-c2nc3ncccc3o2)c1	9.0%	14.1µM*	-17.6	?	-1.3%	?
